# Fluor 339 460 = intrinsic fluorescence of library compounds, ex339/em460 – biochemical, MLSMR library, data from DPM-DC assay, artefact control, profiling panel; compound autofluorescence, ex339/em460 nm, NADH buffer; active compounds read high; 1 = no-compound wells, NADH background; fluorescence fold increase at 10 µM; 65,000 compounds, 5.5% hits; AID 709, 2007;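 active = at 10 µM, mean starting fluorescence two-fold or more over control wells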;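 also: signal is the first read of a kinetic run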
# DPM-DC inhibit = S. pneumoniae DPM-DC inhibitors, primary screen, biochemical, PK/LDH-coupled NADH fluorescence; diphosphomevalonate decarboxylase (Streptococcus pneumoniae D39); purified DPM-DC; calls only at 10 µM; 65,000 compounds, 0.49% hits;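 active = the 320 compounds with the highest percent inhibition in the single-dose primary screen, excluding strongly autofluorescent ones, cut at about 32% in these data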;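 also: kinetic rate of NADH fluorescence loss reporting ADP formed by the decarboxylase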
# PMK inhibit = S. pneumoniae PMK inhibitors, primary screen, biochemical, mevalonate pathway, pilot trial included. inhibition, % at 10 µM. purified PMK, PK/LDH-coupled NADH absorbance 340 nm. AID 539, 2006. phosphomevalonate kinase (Streptococcus pneumoniae D39). 65,000 compounds, 0.49% hits;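 active = top-ranked compounds by inhibition in the single 10 µM screen, taking a fixed number of the strongest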;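 also: 0% = full reaction with DMSO carrier and 100% = background rate without enzyme reaction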
# MK inhibit = S. pneumoniae MK inhibitors, primary screen, biochemical, PK/LDH-coupled NADH absorbance; purified MK, PK/LDH-coupled NADH absorbance 340 nm; mevalonate kinase [Streptococcus pneumoniae D39]; inhibition, % at 10 µM; 65,000 compounds, 0.48% hits;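 active = ranked among the strongest by inhibition in the single 10 µM screen, a fixed top-ranked set picked for dose follow-up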
# NADH enzymes = inhibitors of PK/LDH coupling enzymes, profiling panel, artefact control, biochemical, MLSMR library; 65,000 compounds, 0.02% hits; IC50, µM (doses to about 10 µM), for the others: at the top dose inhibition; coupled PK/LDH NADH assays, four targets; AID 774, 2007;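 active = single-dose screening hits from any of four coupled enzyme assays that gave an IC50 when retested across doses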;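 also: the DPM-DC format reads NADH fluorescence rather than 340 nm absorbance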
# Starred values were filed as active, the others as inactive; i = inactive; . = no result shown; + = active, no number. Compounds with a hit are over-represented: about 6.6% of the library has one in this group of screens.
SMILES,Fluor 339 460,DPM-DC inhibit,PMK inhibit,MK inhibit,NADH enzymes
O=C1NC(=O)N(C2CCCCC2)C(=O)C1C1c2ccccc2C(=O)N1Cc1ccccc1 (centres undefined),1.13,i,5.0,2.0,2.0%
CCCCOCCCn1c(N)c(C(=O)OC(C)COC)c2nc3ccccc3nc21 (centres undefined),2.35*,.,8.0,13.0,11.0%
Cc1cc(N2CCOCC2)nc2ccc(NC(=O)CCC(=O)N3CCC4(CC3)OCCO4)cc12,4.76*,.,13.0,8.0,11.0%
COP(=O)(OC)C(O)C(Cl)(Cl)Cl (centres undefined),0.99,i,4.0,9.0,2.0%
Nc1c(C(=O)NCCN2CCOCC2)c2nc3ccccc3nc2n1Cc1ccco1,3.89*,.,9.0,14.0,12.0%
CCCCNC(=O)Nc1ccc(C(O)(C(=O)OCC)C(F)(F)F)cc1 (centres undefined),1.13,i,5.0,6.0,4.0%
Cn1c2ccccc2c2c(C(=O)N3CCC4(CC3)OCCO4)cn(C3CCCC3)c(=O)c21,2.09*,.,17.0,16.0,17.0%
Cc1c2cnn(CC(=O)N3CCC4(CC3)OCCO4)c(=O)c2c(C)n1Cc1ccc(F)cc1,1.12,i,29.0*,0.0,11.0%
Cc1c(N=Cc2c(O)n(Cc3ccco3)c(=O)[nH]c2=O)c(=O)n(-c2ccccc2)n1C,0.95,i,16.0,7.0,12.0%
O=P1(NC2CCCC2)COc2ccccc2OC1,0.98,+,12.0,10.0,19.0%
O=C(Cn1ncc2c3ccccc3n(Cc3ccccc3)c2c1=O)N1CCC2(CC1)OCCO2,1.53,i,18.0,0.0,6.0%
FC(F)(F)C1=NC(C(F)(F)F)=NP(N2CCOCC2)(N2CCOCC2)=N1,1.14,i,9.0,10.0,10.0%
Cn1cc(CCC(=O)N2CCC3(CC2)OCCO3)c2ccccc21,1,i,21.0,3.0,8.0%
O=C(C1CCC(=O)N1C1CCCCC1)N1CCC2(CC1)OCCO2 (centres undefined),1.03,i,24.0,0.0,8.0%
Cc1ccc2cc3cc(C(=O)N4CCC5(CC4)OCCO5)oc3nc2c1,3.52*,i,12.0,5.0,15.0%
COc1cc(CN2CCN(C(=O)COc3ccccc3)CC2)cc(OC)c1OC,1.1,i,0.0,47.0*,16.0%
COc1ccc(CCNC(=O)c2c(N)n(CCN3CCOCC3)c3nc4ccccc4nc23)cc1,3.36*,.,9.0,3.0,2.0%
CC1CCCCN1CC(=O)c1ccc2cc[nH]c2c1 (centres undefined),1.93,i,5.0,4.0,13.0%
CCOC(=O)c1c(C)n(Cc2ccco2)c2ccc(O)cc12,1.06,i,2.0,0.0,1.0%
Cc1cccn2c(NCC3CCCO3)c(C(C)C)nc12 (centres undefined),3.63*,.,0.0,2.0,1.0%
CCCCn1c(C)c(C(=O)OCC)c2c(CN3CCOCC3)c(O)ccc21,1.02,i,8.0,5.0,11.0%
CCCNc1oc(-c2cccc3ccccc23)nc1C#N,3.77*,.,5.0,7.0,6.0%
Nc1c(C(=O)NCCc2ccccc2)c2nc3ccccc3nc2n1CCN1CCOCC1,3.88*,.,2.0,9.0,6.0%
Cc1cc2c(C(F)(F)F)cc(=O)oc2c2c1NCCC2,1.27,i,26.0*,0.0,9.0%
CCOC(=O)c1c(N)n(CCN2CCCCC2)c2nc3ccccc3nc12,4.92*,.,19.0,0.0,10.0%
SMILES,Fluor 339 460,DPM-DC inhibit,PMK inhibit,MK inhibit,NADH enzymes
CC(C)(C)OC(=O)c1c(N)n(Cc2ccco2)c2nc3ccccc3nc12,2.5*,.,5.0,8.0,4.0%
CCOc1cc(-c2nc3c(C)cccn3c2NCC2CCCO2)ccc1O (centres undefined),3.91*,.,13.0,9.0,11.0%
COCCn1cc(C(=O)N2CCC3(CC2)OCCO3)c2c3ccccc3n(C)c2c1=O,4.31*,.,13.0,0.0,7.0%
COc1ccc(-n2c(O)c(C(C)=NCc3ccco3)c(=O)[nH]c2=O)cc1,1.05,i,3.0,7.0,3.0%
CCCCn1c(N)c(C(=O)NCCN2CCOCC2)c2nc3ccccc3nc21,2.08*,.,14.0,0.0,7.0%
Cc1ccc(CCN2CC(C(=O)N3CCC4(CC3)OCCO4)CC2=O)cc1 (centres undefined),1.11,i,12.0,12.0,8.0%
COCCCn1c(N)c(C(=O)OC(C)COC)c2nc3ccccc3nc21 (centres undefined),3.9*,.,13.0,14.0,14.0%
CCC(=NCCCN1CCOCC1)c1c(O)n(Cc2ccccc2)c(=O)[nH]c1=O,1.04,i,8.0,4.0,2.0%
N#Cc1ccccc1Cn1cc(C(=O)c2ccco2)c2ccccc21,1.04,i,15.0,0.0,3.0%
Cc1ccc2c(c1)C1CN(C)CCC1N2C(=O)COc1ccc(S(=O)(=O)N2CCOCC2)cc1 (centres undefined),1.08,i,10.0,6.0,5.0%
CCc1cc2c(s1)NC(=O)CN=C2c1cccs1,1.06,i,15.0,0.0,6.0%

# Screening results: PubChem BioAssay, SRMLSC
